The values that follow come from the supplement of paper PMC10811239.

This assay relates to LEGO organoid PT (PTEN-/-; TP53-/-). Nature of the assay: bioluminescence (viable cell) signal fold change after vs before treatment, normalised to DMSO (ratio); higher = more tumour cell growth / less inhibition. To be noted: 10 µM; treatment time 6 days. Here is the method: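 Luc2-labelled iPSC-derived glioblastoma-like organoids (LEGOs, genotypes PT = PTEN-/-;TP53-/-, PTCC = plus CDKN2A/B-/-, PTN = plus NF1-/-) were treated with 10 uM drug for 6 days (applied every other day) at 37 C. Bioluminescence imaging was done before treatment and 2 days after the last dose. BLI signals were normalised to the DMSO control on the same day and then to the pre-treatment signal (N=3).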
Turning to `O=C(O)c1cc(/N=N/c2ccc(S(=O)(=O)Nc3ccccn3)cc2)ccc1O` [Sulfasalazine], the bioluminescence is 0.941.

As for `CCc1c2c(nc3ccc(OC(=O)N4CCC(N5CCCCC5)CC4)cc13)-c1cc3c(c(=O)n1C2)COC(=O)[C@]3(O)CC.Cl.O.O.O` [Irinotecan hydrochloride trihydrate], the bioluminescence was found to be 0.98.

`CO/N=C(\C(=O)N[C@@H]1C(=O)N2C(C(=O)[O-])=C(C[N+]3(C)CCCC3)CS[C@H]12)c1csc(N)n1.Cl.Cl.O` [Cefepime Dihydrochloride Monohydrate]: the bioluminescence came to 1.05.

Turning to `Cl.OC[C@H]1NC[C@H](O)[C@@H](O)[C@H]1O` [Migalastat hydrochloride], the bioluminescence turned out to be 0.868.

As for `O=C(O)Cc1ccccc1Nc1c(Cl)cccc1Cl` [Diclofenac], the bioluminescence worked out at 1.11.

As for `Cc1nc(Nc2ncc(C(=O)Nc3c(C)cccc3Cl)s2)cc(N2CCN(CCO)CC2)n1` [Dasatinib], the bioluminescence amounted to 0.748.

With `Cc1ccccc1C(OCCN(C)C)c1ccccc1.Cl` (stereo not drawn) [Orphenadrine hydrochloride], the bioluminescence worked out at 1.02.

Regarding `Cc1ccccc1C(OCCN(C)C)c1ccccc1.O=C(O)CC(O)(CC(=O)O)C(=O)O` (stereo not drawn) [Orphenadrine Citrate], the bioluminescence amounted to 0.847.

As for `CCCCCCCCc1ccc(CCC(N)(CO)CO)cc1.Cl` [Fingolimod hydrochloride], the bioluminescence was found to be 1.07.

As to `Cl.OC(CCN1CCCC1)(c1ccccc1)C1CCCCC1` (stereo not drawn) [Procyclidine hydrochloride], the bioluminescence worked out at 1.48.

For the compound `C[C@]12C=CC(=O)C=C1CC[C@@H]1[C@@H]2C(=O)C[C@@]2(C)[C@H]1CC[C@]2(O)C(=O)CO` [Prednisone], the bioluminescence was 1.13.

In the case of `Cl.N=C(N)NC(=O)Cc1c(Cl)cccc1Cl` [Guanfacine hydrochloride], the bioluminescence was determined as 1.1.

`NC(=O)c1ncn([C@@H]2O[C@H](CO)[C@@H](O)[C@H]2O)n1` [Ribavirin]: the bioluminescence amounted to 0.826.

With `C[C@@](Cc1ccc(O)c(O)c1)(NN)C(=O)O.O` [Carbidopa Hydrate], the bioluminescence worked out at 0.415.

`O=C(CCCN1CC=C(n2c(=O)[nH]c3ccccc32)CC1)c1ccc(F)cc1` [Droperidol]: the bioluminescence came out at 1.37.

As for `CCCOc1ccc(S(=O)(=O)NCCC2CCCN2C)cc1-c1nc2c(CCC)nn(C)c2c(=O)[nH]1` (stereo not drawn) [Udenafil], the bioluminescence was 1.36.

Turning to `CC[C@@H]1/C=C(\C)C[C@H](C)C[C@H](OC)[C@H]2O[C@@](O)(C(=O)C(=O)N3CCCC[C@H]3C(=O)O[C@H](/C(C)=C/[C@@H]3CC[C@H](Cl)[C@H](OC)C3)[C@H](C)[C@@H](O)CC1=O)[C@H](C)C[C@@H]2OC` [Pimecrolimus], the bioluminescence stood at 1.29.

For `N#Cc1ccc2[nH]cc(CCCCN3CCN(c4ccc5oc(C(N)=O)cc5c4)CC3)c2c1` [Vilazodone], the bioluminescence stood at 0.812.

For the compound `CS(=O)(=O)CCNCc1ccc(-c2ccc3ncnc(Nc4ccc(OCc5cccc(F)c5)c(Cl)c4)c3c2)o1.Cc1ccc(S(=O)(=O)O)cc1.Cc1ccc(S(=O)(=O)O)cc1` [Lapatinib Ditosylate], the bioluminescence was found to be 1.34.

Take `Cc1cccc(C)c1OCC(=O)N[C@@H](Cc1ccccc1)[C@@H](O)C[C@H](Cc1ccccc1)NC(=O)[C@H](C(C)C)N1CCCNC1=O` [Lopinavir]: the bioluminescence came to 1.02.

For the compound `CN(C)CCc1c[nH]c2ccc(C[C@H]3COC(=O)N3)cc12` [Zolmitriptan], the bioluminescence worked out at 0.724.

On to `CCC1=C[C@@H]2CN(C1)Cc1c([nH]c3ccccc13)[C@@](C(=O)OC)(c1cc3c(cc1OC)N(C)[C@H]1[C@@](O)(C(=O)OC)[C@H](OC(C)=O)[C@]4(CC)C=CCN5CC[C@]31[C@@H]54)C2.O=C(O)[C@H](O)[C@@H](O)C(=O)O.O=C(O)[C@H](O)[C@@H](O)C(=O)O` [Vinorelbine Tartrate], for which the bioluminescence amounted to 1.03.

As to `NC(=O)N1c2ccccc2CC(=O)c2ccccc21` [Oxcarbazepine], the bioluminescence is 0.572.

In the case of `O=C1CCc2ccc(OCCCCN3CCN(c4cccc(Cl)c4Cl)CC3)cc2N1` [Aripiprazole], the bioluminescence is 0.399.

As for `O=NN(CCCl)C(=O)NC1CCCCC1` [Lomustine], the bioluminescence amounted to 2.59.

For the compound `CC1=C(CC(=O)O)c2cc(F)ccc2/C1=C\c1ccc(S(C)=O)cc1` (stereo not drawn) [Sulindac], the bioluminescence was determined as 2.8.

Take `NS(=O)(=O)c1cc2c(cc1Cl)N=CNS2(=O)=O` [Chlorothiazide]: the bioluminescence worked out at 0.96.

For the compound `Cc1cn(-c2cc(NC(=O)c3ccc(C)c(Nc4nccc(-c5cccnc5)n4)c3)cc(C(F)(F)F)c2)cn1` [Nilotinib], the bioluminescence was 2.55.
